Results as given in PubChem BioAssay (EPA / NIEHS).
“And” between values parts separate entries of the source, which are not always exact repeats. Equal values may be shown once. Results filed as inconclusive are left out. The source holds several records for some structures; these can differ, active in one and inactive in another. The source made the active and inactive calls. The calls were made as follows, unless noted: active = hit-call score of the fitted dose curve at least 0.9, where 1 is the maximum; inconclusive = response in the unintended direction; inactive = score below 0.9.

How the values were obtained:
[1] = ATG_TCF_b_cat_CIS: Attagene CIS-FACTORIAL HepG2 Assay for human T-Cell-Factor with beta-catenin (TCF/b-cat) (AID 2282965; active = hit-call score of the fitted dose curve at least 0.9, where 1 is the maximum; inactive = score below 0.9); settings: HepG2 TCF/beta-catenin cis-reporter transcription, actives raise or lower the signal
Summary of the method: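 In this cis-format system, transfected HepG2 cells report endogenous transcription factor activity. Readout after 24 h exposure is reporter transcript abundance from RT-PCR and capillary electrophoresis, analysed for gain or loss of signal versus DMSO.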

[2] = ATG_TAL_CIS: Attagene CIS-FACTORIAL HepG2 Assay for human TAL Basal Promoter (AID 2282966; active = hit-call score of the fitted dose curve at least 0.9, where 1 is the maximum; inactive = score below 0.9;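 also: background control endpoint measuring basal TAL promoter reporter mRNA not a specific factor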); settings: HepG2 Attagene cis-factorial TAL promoter reporter; actives raise or lower the signal
Summary of the method: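 Readout: reporter mRNA, fluorescence by CE. System: HepG2, transient multi-reporter transfection, endogenous TF activity. Exposure: 24 h. Analysis: bidirectional, DMSO-normalized; background control.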

[3] = ATG_TGFb_CIS: Attagene CIS-FACTORIAL HepG2 Assay for human Transforming Growth Factor (TGF) (AID 2282967; active = hit-call score of the fitted dose curve at least 0.9, where 1 is the maximum; inactive = score below 0.9); settings: HepG2 Attagene CIS TGFb reporter, mRNA transcription; actives raise or lower the signal
Summary of the method: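 Endogenous TGFB1-linked transcription factor activity read as reporter mRNA via RT-PCR and capillary electrophoresis, 24 h after dosing transiently transfected HepG2 cells. Gain or loss of signal fitted relative to DMSO.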

[4] = ATG_VDRE_CIS: Attagene CIS-FACTORIAL HepG2 Assay for human Vitamin D Receptor Element (VDRE) (AID 2282968; active = hit-call score of the fitted dose curve at least 0.9, where 1 is the maximum; inactive = score below 0.9); settings: HepG2 VDRE cis-reporter transcription, actives raise or lower the signal
Summary of the method: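 HepG2 cells transiently transfected with cis-element reporter units, dosed 24 h; reporter mRNA measured by RT-PCR, 6-FAM labeling, HpaI digestion and capillary electrophoresis. Activity fitted bidirectionally against DMSO baseline.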

[5] = biological target: Nuclear receptor subfamily 1 group I member 3 (Homo sapiens) (UniProt Q14994); experiment: ATG_CAR_TRANS: Attagene TRANS-FACTORIAL HepG2 Assay for human Constitutive Androstane Receptor (CAR) (AID 2282969); settings: HepG2 Attagene TRANS-FACTORIAL CAR reporter;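 also: activators raise reporter mRNA above DMSO so AC50 marks induction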
Summary of the method: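 HepG2 cells transiently transfected with multiplexed GAL4-UAS reporter units expressing chimeric NR-Gal4 proteins; compound exposure 24 h. Reporter mRNA measured by RT-PCR, 6-FAM labelling, HpaI digestion and capillary electrophoresis; gain-of-signal fitted against DMSO baseline.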

[6] = biological target: Estrogen receptor (Homo sapiens) (UniProt P03372); experiment: ATG_ERa_TRANS: Attagene TRANS-FACTORIAL HepG2 Assay for human Estrogen Receptor alpha (ERa) (AID 2282970); settings: HepG2 Attagene TRANS ERa GAL4 reporter, mRNA
Summary of the method: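 Transactivation via ERa-Gal4 chimera in HepG2; 24 hour incubation; reporter mRNA detected by fluorescence RT-PCR and capillary electrophoresis.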

[7] = biological target: X-box-binding protein 1 (Homo sapiens) (UniProt P17861); experiment: ATG_Xbp1_CIS: Attagene CIS-FACTORIAL HepG2 Assay for human X-box Binding Protein 1 (XBP1) (AID 2282972; active = hit-call score of the fitted dose curve at least 0.9, where 1 is the maximum; inactive = score below 0.9); settings: HepG2 XBP1 cis-element reporter, Attagene multiplex; actives raise or lower the signal
Summary of the method: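 HepG2 cells transiently transfected with multiple cis-element reporter units report endogenous TF activity; 24 h exposure, then reporter mRNA measured by RT-PCR, 6-FAM labelling, HpaI digestion and capillary electrophoresis. Bidirectional fitting versus DMSO.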

[8] = ATG_Hpa5_TRANS: Attagene TRANS-FACTORIAL HepG2 Assay for human GAL4-Hpa5 Hepatocyte Transcription Factor Basal Promoter (AID 2282975); settings: HepG2 Attagene GAL4-Hpa5 transcription reporter;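 also: hits are increases in reporter mRNA over DMSO baseline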
Summary of the method: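 Basal-promoter GAL4 background control within the HepG2 trans-factorial panel of transiently transfected reporter units. Reporter mRNA is measured 24 h after dosing by RT-PCR and capillary electrophoresis, fitted for gain of signal versus DMSO.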

[9] = biological target: Oxysterols receptor LXR-alpha (Homo sapiens) (UniProt Q13133); experiment: ATG_LXRa_TRANS: Attagene TRANS-FACTORIAL HepG2 Assay for human Liver X Receptor alpha (LXRa) (AID 2282980); settings: HepG2 Attagene TRANS reporter, LXRa transactivation
Summary of the method: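 Transient HepG2 transfectants, 24 h dosing, RT-PCR/CE mRNA reporter quantitation; gain-of-signal vs DMSO.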

[10] = biological target: Oxysterols receptor LXR-beta (Homo sapiens) (UniProt P55055); experiment: ATG_LXRb_TRANS: Attagene TRANS-FACTORIAL HepG2 Assay for human Liver X Receptor beta (LXRb) (AID 2282981); settings: HepG2 Attagene TRANS GAL4-LXRb reporter, mRNA
Summary of the method: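 HepG2 cells transiently transfected with multiple reporter transcription units carrying chimeric NR-Gal4 proteins acting on GAL4-UAS reporters; compound exposure 24 h. Reporter mRNA quantified by RT-PCR, 6-FAM labelling, HpaI digestion and capillary electrophoresis; gain of signal versus DMSO.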

[11] = biological target: Hepatocyte nuclear factor 4-alpha (Homo sapiens) (UniProt P41235); experiment: ATG_HNF4a_TRANS: Attagene TRANS-FACTORIAL HepG2 Assay for human Hepatocyte Nuclear Factor 4 alpha (HNF4a) (AID 2282982); settings: HepG2 HNF4a transactivation reporter, mRNA readout
Summary of the method: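 HepG2 cells transiently transfected with multiplexed GAL4-UAS reporter units responsive to chimeric NR-GAL4 proteins; compound exposure 24 h. Reporter mRNA quantified by RT-PCR, 6-FAM labelling, HpaI digestion and capillary electrophoresis; gain of signal versus DMSO baseline.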

[12] = ATG_M_06_TRANS: Attagene TRANS-FACTORIAL HepG2 Assay for M06 Transcription Factor (Internal Marker) (AID 2282983); settings: HepG2 Attagene TRANS M06 internal marker reporter;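 also: reporter transcript level by RT-PCR then capillary electrophoresis fluorescence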
Summary of the method: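 Measured by capillary electrophoresis of fluorescently labelled RT-PCR products, this endpoint reflects reporter mRNA in HepG2 cells harbouring exogenous NR-GAL4 reporter constructs after 24 h exposure, with DMSO as baseline.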

[13] = ATG_M_32_TRANS: Attagene TRANS-FACTORIAL HepG2 Assay for M32 Transcription Factor (Internal Marker) (AID 2282984); settings: HepG2 Attagene TRANS M32 internal marker reporter
Summary of the method: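 HepG2 cells transiently transfected with multiple GAL4-UAS reporter transcription units, dosed for 24 hours; reporter mRNA quantified by RT-PCR, 6-FAM primer extension, HpaI digestion and capillary electrophoresis. Gain-of-signal fitted versus DMSO baseline; internal background-control marker.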

[14] = biological target: Nuclear receptor subfamily 4 group A member 2 (Homo sapiens) (UniProt P43354); experiment: ATG_NURR1_TRANS: Attagene TRANS-FACTORIAL HepG2 Assay for human Nuclear Receptor Related Protein 1 (NURR1) (AID 2282985); settings: HepG2 Attagene TRANS reporter, mRNA readout
Summary of the method: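 HepG2 cells transiently transfected with GAL4-UAS reporter units and chimeric NR-Gal4 constructs; chemical exposure 24 h. Reporter mRNA quantified by RT-PCR, fluorescent labelling and capillary electrophoresis; gain of signal fitted relative to DMSO baseline.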

[15] = biological target: Transcriptional activator Myb (Homo sapiens) (UniProt P10242); experiment: ATG_Myb_CIS: Attagene CIS-FACTORIAL HepG2 Assay for human Myeloblastosis (Myb) Proto-Oncogene Transcription Factor (AID 2282986; active = hit-call score of the fitted dose curve at least 0.9, where 1 is the maximum; inactive = score below 0.9); settings: HepG2 Attagene CIS-FACTORIAL Myb reporter transcription; actives raise or lower the signal
Summary of the method: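 After 24 h of compound dosing, total RNA from transfected HepG2 cells is reverse-transcribed and the reporter sequences amplified, labeled and separated by capillary electrophoresis. Values come from bidirectional fitting against DMSO.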

[16] = biological target: Steroid hormone receptor ERR1 (Homo sapiens) (UniProt P11474); experiment: ATG_ERRa_TRANS: Attagene TRANS-FACTORIAL HepG2 Assay for human Estrogen-Related Receptor alpha (ERRa) (AID 2282971); settings: HepG2 Attagene TRANS reporter, ERRa transactivation
Summary of the method: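 HepG2 cells were transiently transfected with multiple GAL4-UAS reporter units, then dosed with compound for 24 h. Total RNA was reverse-transcribed, reporter cDNA PCR-amplified and fluorescently labelled, and fragments resolved by capillary electrophoresis; induction was compared with DMSO.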

[17] = ATG_M_19_TRANS: Attagene TRANS-FACTORIAL HepG2 Assay for M19 Transcription Factor (Internal Marker) (AID 2282974); settings: HepG2 Attagene TRANS-FACTORIAL M19 internal marker reporter
Summary of the method: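 Transfected HepG2 (GAL4-UAS MRTUs), 24 h compound, TriZol RNA, DNase-treated RT, reporter PCR, FAM label, HpaI digest, CE fluorescence; gain vs DMSO.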

[18] = ATG_GAL4_TRANS: Attagene TRANS-FACTORIAL HepG2 Assay for GAL4 (Internal Marker) (AID 2282976); settings: HepG2 Attagene TRANS GAL4 internal marker reporter
Summary of the method: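 Fluorescence from capillary electrophoresis of labelled RT-PCR products quantifies reporter mRNA induction after 24 h dosing of HepG2 cells carrying transfected GAL4-UAS reporter transcription units. Vehicle DMSO serves as baseline.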

[19] = biological target: Glucocorticoid receptor (Homo sapiens) (UniProt P04150); experiment: ATG_GR_TRANS: Attagene TRANS-FACTORIAL HepG2 Assay for human Glucocorticoid Receptor (GR) (AID 2282978); settings: HepG2 Attagene TRANS GR reporter, mRNA transcription;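 also: activators score as hits since higher reporter transcript over DMSO is fitted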
Summary of the method: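 After 24 h incubation with test chemical, transfected HepG2 cells were lysed for RNA; reporter cDNA was amplified, FAM-labelled, HpaI-digested and sized on a capillary analyser. Signal gain relative to DMSO was scored.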

[20] = biological target: Androgen receptor (Homo sapiens) (UniProt P10275); experiment: ATG_AR_TRANS: Attagene TRANS-FACTORIAL HepG2 Assay for human Androgen Receptor (AR) (AID 2282973); settings: HepG2 Attagene TRANS-FACTORIAL AR reporter transcription
Summary of the method: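 Transfected HepG2, 24 h treatment, chimeric NR-Gal4 driving GAL4-UAS reporters. mRNA induction by RT-PCR/capillary electrophoresis fluorescence; DMSO as negative control and baseline.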

Measured: AC50

Nuclear receptor subfamily 1 group I member 3 (Homo sapiens), sequence (Q14994 whole entry, looked up, the tested form may be a part): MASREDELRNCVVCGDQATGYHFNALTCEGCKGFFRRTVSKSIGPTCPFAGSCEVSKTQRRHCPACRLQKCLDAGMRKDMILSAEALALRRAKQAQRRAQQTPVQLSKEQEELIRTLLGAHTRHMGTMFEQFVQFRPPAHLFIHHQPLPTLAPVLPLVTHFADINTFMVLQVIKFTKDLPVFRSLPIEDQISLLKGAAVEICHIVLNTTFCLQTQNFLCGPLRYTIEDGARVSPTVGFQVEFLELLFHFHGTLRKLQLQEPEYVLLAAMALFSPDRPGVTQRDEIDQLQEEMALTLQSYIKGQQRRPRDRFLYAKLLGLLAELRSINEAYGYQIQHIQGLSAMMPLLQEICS
Oxysterols receptor LXR-beta (Homo sapiens), sequence (P55055 whole entry, looked up, the tested form may be a part): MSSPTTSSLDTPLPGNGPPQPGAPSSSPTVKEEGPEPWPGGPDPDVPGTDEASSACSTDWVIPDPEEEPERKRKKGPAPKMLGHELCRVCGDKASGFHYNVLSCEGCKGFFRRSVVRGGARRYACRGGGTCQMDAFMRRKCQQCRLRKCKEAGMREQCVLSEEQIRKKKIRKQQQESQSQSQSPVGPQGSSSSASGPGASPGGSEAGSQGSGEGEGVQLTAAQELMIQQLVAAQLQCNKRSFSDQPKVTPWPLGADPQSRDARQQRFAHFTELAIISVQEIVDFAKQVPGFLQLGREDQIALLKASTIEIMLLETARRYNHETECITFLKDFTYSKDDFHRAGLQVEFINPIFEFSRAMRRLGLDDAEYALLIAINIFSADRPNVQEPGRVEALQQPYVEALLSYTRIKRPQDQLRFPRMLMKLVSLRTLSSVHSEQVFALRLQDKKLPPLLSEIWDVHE
X-box-binding protein 1 (Homo sapiens), sequence (P17861 whole entry, looked up): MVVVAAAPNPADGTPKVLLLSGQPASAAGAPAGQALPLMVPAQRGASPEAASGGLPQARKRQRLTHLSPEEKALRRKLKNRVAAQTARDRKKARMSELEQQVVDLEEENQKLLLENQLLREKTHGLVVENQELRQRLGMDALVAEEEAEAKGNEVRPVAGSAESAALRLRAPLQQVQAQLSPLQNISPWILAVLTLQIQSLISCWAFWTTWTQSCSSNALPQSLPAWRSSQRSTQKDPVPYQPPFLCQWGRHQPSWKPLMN
Nuclear receptor subfamily 4 group A member 2 (Homo sapiens), sequence (P43354 whole entry, looked up, the tested form may be a part): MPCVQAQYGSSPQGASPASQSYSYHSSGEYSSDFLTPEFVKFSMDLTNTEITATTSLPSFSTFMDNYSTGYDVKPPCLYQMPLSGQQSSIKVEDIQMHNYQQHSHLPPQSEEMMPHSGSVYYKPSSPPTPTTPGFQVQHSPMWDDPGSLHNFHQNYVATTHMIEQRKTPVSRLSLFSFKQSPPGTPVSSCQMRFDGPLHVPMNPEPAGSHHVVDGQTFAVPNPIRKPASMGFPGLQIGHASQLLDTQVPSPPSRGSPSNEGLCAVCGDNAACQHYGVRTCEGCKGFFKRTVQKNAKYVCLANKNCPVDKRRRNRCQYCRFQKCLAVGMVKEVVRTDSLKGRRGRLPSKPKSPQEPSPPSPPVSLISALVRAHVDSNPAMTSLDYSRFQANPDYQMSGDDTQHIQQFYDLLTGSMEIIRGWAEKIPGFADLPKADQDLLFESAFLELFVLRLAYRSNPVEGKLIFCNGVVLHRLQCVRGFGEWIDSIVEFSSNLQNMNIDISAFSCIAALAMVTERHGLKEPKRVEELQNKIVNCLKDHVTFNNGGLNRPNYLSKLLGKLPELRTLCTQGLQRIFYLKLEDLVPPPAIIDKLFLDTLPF
Oxysterols receptor LXR-alpha (Homo sapiens), sequence (Q13133 whole entry, looked up): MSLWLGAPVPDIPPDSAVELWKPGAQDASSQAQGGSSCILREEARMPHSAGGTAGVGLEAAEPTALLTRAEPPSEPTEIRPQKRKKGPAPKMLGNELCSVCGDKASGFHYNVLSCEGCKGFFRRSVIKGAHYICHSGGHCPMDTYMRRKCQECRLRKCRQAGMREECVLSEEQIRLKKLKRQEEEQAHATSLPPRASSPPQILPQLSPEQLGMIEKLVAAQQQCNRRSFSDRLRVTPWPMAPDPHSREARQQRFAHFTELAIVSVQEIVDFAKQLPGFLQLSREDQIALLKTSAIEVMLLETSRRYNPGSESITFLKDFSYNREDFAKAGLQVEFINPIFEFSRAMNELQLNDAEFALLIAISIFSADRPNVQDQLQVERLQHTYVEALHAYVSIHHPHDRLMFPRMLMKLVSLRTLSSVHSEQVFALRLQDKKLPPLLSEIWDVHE
Estrogen receptor (Homo sapiens), sequence (P03372 whole entry, looked up, the tested form may be a part): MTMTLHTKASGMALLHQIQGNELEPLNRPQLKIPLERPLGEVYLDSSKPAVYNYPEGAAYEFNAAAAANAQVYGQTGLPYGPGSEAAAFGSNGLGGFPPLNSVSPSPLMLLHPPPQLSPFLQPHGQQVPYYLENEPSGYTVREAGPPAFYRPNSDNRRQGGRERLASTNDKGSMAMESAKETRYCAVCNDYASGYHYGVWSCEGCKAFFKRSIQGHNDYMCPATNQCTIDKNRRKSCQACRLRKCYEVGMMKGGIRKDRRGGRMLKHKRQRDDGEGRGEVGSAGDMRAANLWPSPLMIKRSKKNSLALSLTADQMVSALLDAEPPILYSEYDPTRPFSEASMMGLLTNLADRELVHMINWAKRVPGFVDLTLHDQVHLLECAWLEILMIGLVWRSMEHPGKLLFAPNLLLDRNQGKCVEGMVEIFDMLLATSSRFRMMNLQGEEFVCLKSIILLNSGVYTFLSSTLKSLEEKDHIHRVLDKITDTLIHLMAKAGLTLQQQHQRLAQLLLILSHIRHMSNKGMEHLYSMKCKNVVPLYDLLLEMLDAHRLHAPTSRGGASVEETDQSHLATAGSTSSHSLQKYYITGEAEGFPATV
Steroid hormone receptor ERR1 (Homo sapiens), sequence (P11474 whole entry, looked up, the tested form may be a part): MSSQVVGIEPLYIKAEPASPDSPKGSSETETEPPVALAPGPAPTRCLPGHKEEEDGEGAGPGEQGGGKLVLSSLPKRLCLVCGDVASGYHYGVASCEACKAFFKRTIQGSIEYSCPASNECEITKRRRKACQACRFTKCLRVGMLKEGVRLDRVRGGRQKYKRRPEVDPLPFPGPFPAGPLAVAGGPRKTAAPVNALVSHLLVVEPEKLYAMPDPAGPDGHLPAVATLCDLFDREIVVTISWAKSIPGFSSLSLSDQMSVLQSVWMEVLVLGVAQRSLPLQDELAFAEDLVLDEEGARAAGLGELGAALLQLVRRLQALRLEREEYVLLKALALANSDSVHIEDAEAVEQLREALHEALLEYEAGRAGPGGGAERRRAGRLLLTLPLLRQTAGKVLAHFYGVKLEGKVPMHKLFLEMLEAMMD
Glucocorticoid receptor (Homo sapiens), sequence (P04150 whole entry, looked up): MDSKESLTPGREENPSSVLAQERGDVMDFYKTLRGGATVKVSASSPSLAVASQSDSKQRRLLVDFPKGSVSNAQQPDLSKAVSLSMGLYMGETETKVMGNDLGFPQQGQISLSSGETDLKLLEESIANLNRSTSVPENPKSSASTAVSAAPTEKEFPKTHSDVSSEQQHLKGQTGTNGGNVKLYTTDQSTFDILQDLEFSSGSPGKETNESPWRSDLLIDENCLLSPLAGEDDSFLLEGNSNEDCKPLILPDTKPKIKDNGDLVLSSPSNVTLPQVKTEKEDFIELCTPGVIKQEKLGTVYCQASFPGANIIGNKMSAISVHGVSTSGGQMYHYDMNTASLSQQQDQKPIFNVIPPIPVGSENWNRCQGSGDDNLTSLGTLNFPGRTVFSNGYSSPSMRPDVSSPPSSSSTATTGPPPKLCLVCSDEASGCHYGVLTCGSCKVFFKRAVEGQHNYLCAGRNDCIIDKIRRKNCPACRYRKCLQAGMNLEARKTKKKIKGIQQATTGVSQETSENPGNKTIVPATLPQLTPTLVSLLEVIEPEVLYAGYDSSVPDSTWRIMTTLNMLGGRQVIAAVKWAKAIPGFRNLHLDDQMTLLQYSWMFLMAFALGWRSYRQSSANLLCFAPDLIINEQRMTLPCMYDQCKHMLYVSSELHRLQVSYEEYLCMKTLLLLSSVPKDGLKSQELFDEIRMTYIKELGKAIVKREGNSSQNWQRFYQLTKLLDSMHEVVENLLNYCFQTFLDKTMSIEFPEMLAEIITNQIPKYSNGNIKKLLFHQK
Hepatocyte nuclear factor 4-alpha (Homo sapiens), sequence (P41235 whole entry, looked up, the tested form may be a part): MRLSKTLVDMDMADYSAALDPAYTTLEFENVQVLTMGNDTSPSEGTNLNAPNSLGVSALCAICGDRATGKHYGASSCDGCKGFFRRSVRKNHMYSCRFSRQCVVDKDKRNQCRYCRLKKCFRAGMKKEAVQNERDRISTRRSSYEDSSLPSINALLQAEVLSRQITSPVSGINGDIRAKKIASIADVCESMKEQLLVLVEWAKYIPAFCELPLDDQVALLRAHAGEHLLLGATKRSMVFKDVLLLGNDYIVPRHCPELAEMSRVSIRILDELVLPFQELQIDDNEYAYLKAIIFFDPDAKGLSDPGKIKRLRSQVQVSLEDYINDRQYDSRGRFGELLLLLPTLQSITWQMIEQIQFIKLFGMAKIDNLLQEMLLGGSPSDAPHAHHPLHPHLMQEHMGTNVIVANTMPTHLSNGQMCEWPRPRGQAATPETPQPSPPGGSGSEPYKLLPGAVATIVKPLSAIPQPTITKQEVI

CNC(=O)CSP(=S)(OC)OC
not listed: [16] | [17] | [18] | [19] | [20]
inactive: all other assays above

CCOCN(C(=O)CCl)c1c(C)cccc1CC
not listed: [8] | [9] | [11] | [12] | [19] | [20]
inactive: all other assays above

COP(=S)(OC)Oc1ccc([N+](=O)[O-])cc1
not listed: [8] | [16] | [19] | [20]
inactive: all other assays above

O=S(=O)(O)C(F)(F)C(F)(F)C(F)(F)C(F)(F)C(F)(F)C(F)(F)C(F)(F)C(F)(F)F
active: [3] 62.2 µM [middle of 9 runs] | [17] 100 µM
inactive: [1] | [2] | [3] | [4] | [16] | [7] | [17] | [8] | [18] | [9] | [10] | [11] | [12] | [13] | [14] | [15]

ClC1C(Cl)C(Cl)C(Cl)C(Cl)C1Cl (stereo unspecified)
active: [2] 100 µM | [7] 42.6 µM
inactive: [1] | [2] | [3] | [16] | [7] | [17] | [8] | [18] | [9] | [10] | [11] | [12] | [13] | [14] | [15]

COC(=O)c1ccccc1CS(=O)(=O)NC(=O)Nc1nc(OC)cc(OC)n1
not listed: [8] | [17] | [20]
inactive: all other assays above

CC(C)(C)C(O)/C(=C\c1ccc(Cl)cc1Cl)n1cncn1 (stereo unspecified)
not listed: [8] | [9] | [11] | [14] | [16] | [18] | [19] | [20]
inactive: all other assays above

CC1(C)C(C=C(Cl)Cl)C1C(=O)OC(C#N)c1ccc(F)c(Oc2ccccc2)c1 (stereo unspecified)
active: [4] 8.85 µM
not listed: [9] | [11] | [20]
inactive: all other assays above

CCOC1Oc2ccc(OS(C)(=O)=O)cc2C1(C)C (stereo unspecified)
active: [4] 25.7 µM | [6] 25.4 µM
not listed: [8] | [12] | [16] | [18] | [19]
inactive: all other assays above

O=S1OCC2C(CO1)C1(Cl)C(Cl)=C(Cl)C2(Cl)C1(Cl)Cl (stereo unspecified)
active: [6] 2.04 µM
not listed: [8] | [9] | [16] | [18] | [19] | [20]
inactive: all other assays above

COc1nn(CSP(=S)(OC)OC)c(=O)s1
active: [4] 50 µM
not listed: [11] | [14] | [16] | [17] | [18] | [20]
inactive: all other assays above
